Experimental data: the supplement of paper PMC12494721
Counter-ions that a name gives are not always drawn.

Tests used:
Details in all cases: incubation time: 27 h, anaerobic, 37 °C;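 for the amine columns active = adjusted P below 0.05 in both replicates with a change the same way and a mean fold change under 0.8 or over 1.25; inactive = the rest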
[1] = tested on: Clostridium sporogenes DSM 1664; experiment: growth (OD595) fold change vs plate DMSO controls (fold change (ratio)); higher = more growth
Procedure, shortened: (§1)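 After 27 h at 37 °C under anaerobic conditions, 96-well cultures in mGAM were shaken and read at 595 nm. The readings were blank-subtracted, corrected for compound background using 20 µM compound solutions in water, and converted to OD with a calibration factor of 5. Growth is defined as the fold change over the median of DMSO controls on each plate. Fold changes above 1.5 were set to NA, and each value is the mean of 2 biological replicates.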

Escherichia coli IAI1 [2] = experiment: as above
Procedure, shortened: as §1

[3] = tested on: Klebsiella aerogenes DSM 30053; experiment: as above
Procedure, shortened: as §1

[4] = tested on: Ruminococcus gnavus DSM 108212; experiment: as above
Procedure, shortened: as §1

[5] = tested on: Klebsiella aerogenes DSM 30053; experiment: fold change of Histamine concentration vs plate DMSO controls (fold change (ratio)); higher = more amine produced, active = hit call of the paper (significant change in both replicates, either direction)
Procedure, shortened: (§2)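 Amine values are fold changes relative to DMSO-only wells on the same plate. They derive from 27 h, 37 °C anaerobic mGAM cultures of four gut bacterial strains in 80 µL wells, dosed at 20 µM final, or 50 µM final for sweeteners. Extraction of the whole culture, LC–triple-quadrupole MS in dynamic MRM mode, external calibration curves and within-batch drift correction were used, with 2 biological replicates averaged.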

[6] = tested on: Clostridium sporogenes DSM 1664; experiment: fold change of Tryptamine concentration vs plate DMSO controls (fold change (ratio)); higher = more amine produced, active = hit call of the paper (significant change in both replicates, either direction)
Procedure, shortened: as §2

[7] = tested on: Ruminococcus gnavus DSM 108212; experiment: as above
Procedure, shortened: as §2

Escherichia coli IAI1 [8] = experiment: fold change of Putrescine concentration vs plate DMSO controls (fold change (ratio)); higher = more amine produced, active = hit call of the paper (significant change in both replicates, either direction)
Procedure, shortened: as §2

[9] = tested on: Klebsiella aerogenes DSM 30053; experiment: as above
Procedure, shortened: as §2

Escherichia coli IAI1 [10] = experiment: fold change of Cadaverine concentration vs plate DMSO controls (fold change (ratio)); higher = more amine produced, active = hit call of the paper (significant change in both replicates, either direction)
Procedure, shortened: as §2

[11] = tested on: Klebsiella aerogenes DSM 30053; experiment: as above
Procedure, shortened: as §2

[12] = tested on: Ruminococcus gnavus DSM 108212; experiment: fold change of 2-Phenylethylamine concentration vs plate DMSO controls (fold change (ratio)); higher = more amine produced, active = hit call of the paper (significant change in both replicates, either direction)
Procedure, shortened: as §2

Row | SMILES | growth [1] | growth (Escherichia coli IAI1 [2]) | growth [3] | growth [4] | fold change of Histamine concentration [5] | fold change of Tryptamine concentration [6] | fold change of Tryptamine concentration [7] | fold change of Putrescine concentration (Escherichia coli IAI1 [8]) | fold change of Putrescine concentration [9] | fold change of Cadaverine concentration (Escherichia coli IAI1 [10]) | fold change of Cadaverine concentration [11] | fold change of 2-Phenylethylamine concentration [12]
1 | Nc1cc(C(Cl)=C(Cl)Cl)c(S(N)(=O)=O)cc1S(N)(=O)=O [Clorsulon] (20 µM) | 1.04 | 0.963 | 0.957 | 0.922 | 1.15 (inactive) | 0.998 (inactive) | 1.02 (inactive) | 1.02 (inactive) | 1.03 (inactive) | 0.981 (inactive) | 0.978 (inactive) | 1.01 (inactive)
2 | CN1CCN(CC(=O)N2c3ccccc3C(=O)Nc3cccnc32)CC1 [Pirenzepine dihydrochloride] (20 µM) | 1.06 | 1.02 | 0.992 | 1.03 | 1.1 (inactive) | 1.02 (inactive) | 0.993 (inactive) | 1.01 (inactive) | 1.08 (inactive) | 0.99 (inactive) | 1.04 (inactive) | 0.916 (inactive)
3 | CN(Cc1cc(Br)cc(Br)c1N)C1CCCCC1 [Bromhexine hydrochloride] (20 µM) | 0.942 | 0.985 | 0.971 | 0.937 | 1.06 (inactive) | 1.05 (inactive) | 1 (inactive) | 1 (inactive) | 1.03 (inactive) | 1.06 (inactive) | 0.991 (inactive) | 1.07 (inactive)
4 | CCN[C@H]1CN(CCCOC)S(=O)(=O)c2sc(S(N)(=O)=O)cc21 [Brinzolamide] (20 µM) | 1.17 | 1.04 | 1 | 1.04 | 1 (inactive) | 1.02 (inactive) | 0.944 (inactive) | 1.05 (inactive) | 0.989 (inactive) | 1.01 (inactive) | 1 (inactive) | 0.899 (inactive)
5 | Cc1ncc(C[n+]2csc(CCO)c2C)c(N)n1 [Thiamine hydrochloride] (20 µM) | 0.972 | 0.961 | 1.01 | 1.14 | 0.968 (inactive) | 1.06 (inactive) | 0.914 (inactive) | 1.01 (inactive) | 0.998 (inactive) | 1.01 (inactive) | 1.01 (inactive) | 0.868 (inactive)
6 | CC1(C)O[C@@H]2C[C@H]3[C@@H]4C[C@H](F)C5=CC(=O)C=C[C@]5(C)[C@@]4(F)[C@@H](O)C[C@]3(C)[C@]2(C(=O)CO)O1 [Fluocinolone acetonide] (20 µM) | 1.13 | 1.04 | 1.01 | 0.973 | 1.06 (inactive) | 1.02 (inactive) | 0.996 (inactive) | 1.05 (inactive) | 1.04 (inactive) | 1.05 (inactive) | 1 (inactive) | 0.976 (inactive)
7 | CCOc1ccc(NC(N)=O)cc1 [(4-Ethoxyphenyl)urea] (50 µM) | 1.13 | 0.949 | 0.994 | 1.09 | 0.964 (inactive) | 0.979 (inactive) | 0.999 (inactive) | 0.971 (inactive) | 0.986 (inactive) | 1.11 (inactive) | 1.01 (inactive) | 0.947 (inactive)
8 | COc1c(O)cc2c(c1O)[C@@H]1O[C@H](CO)[C@@H](O)[C@H](O)[C@H]1OC2=O [Bergenin] (20 µM) | 0.966 | 1.05 | 1.11 | 1.05 | 0.891 (inactive) | 1.01 (inactive) | 1.06 (inactive) | 0.97 (inactive) | 0.997 (inactive) | 0.93 (inactive) | 1.03 (inactive) | 1.05 (inactive)
9 | CC(C)CN(C[C@@H](O)[C@H](Cc1ccccc1)NC(=O)O[C@H]1CO[C@H]2OCC[C@H]21)S(=O)(=O)c1ccc(N)cc1 [Darunavir] (20 µM) | 1.14 | 1 | 1 | 0.966 | 1.05 (inactive) | 1.01 (inactive) | 0.863 (inactive) | 1.04 (inactive) | 0.998 (inactive) | 1.05 (inactive) | 0.996 (inactive) | 0.837 (inactive)
10 | CCN1CCCC1CNC(=O)c1cc(S(=O)(=O)CC)c(N)cc1OC (stereo not given) [Amisulpride] (20 µM) | 1.16 | 0.998 | 1 | 1.31 | 1.01 (inactive) | 1.01 (inactive) | 1.04 (inactive) | 1.01 (inactive) | 0.999 (inactive) | 0.987 (inactive) | 0.999 (inactive) | 1.05 (inactive)
11 | CCCc1cc(C(N)=S)ccn1 [Prothionamide] (20 µM) | 1.09 | 1.15 | 0.999 | 0.999 | 1.01 (inactive) | 0.998 (inactive) | 0.977 (inactive) | 1.18 (inactive) | 0.982 (inactive) | 1.01 (inactive) | 0.999 (inactive) | 0.946 (inactive)
12 | CC(=O)Oc1ccc(C(c2ccc(OC(C)=O)cc2)c2ccccn2)cc1 [Bisacodyl] (20 µM) | 0.976 | 0.978 | 0.993 | 0.731 | 1.06 (inactive) | 0.942 (inactive) | 0.988 (inactive) | 0.967 (inactive) | 1.02 (inactive) | 1 (inactive) | 0.998 (inactive) | 0.954 (inactive)
13 | CCC(=O)O[C@]1(C(=O)CCl)[C@@H](C)C[C@H]2[C@@H]3CCC4=CC(=O)C=C[C@]4(C)[C@@]3(F)[C@@H](O)C[C@@]21C [Clobetasol propionate] (20 µM) | 1.36 | 1.06 | 1.06 | 0.908 | 0.98 (inactive) | 1.02 (inactive) | 0.96 (inactive) | 0.988 (inactive) | 1.02 (inactive) | 1.01 (inactive) | 0.999 (inactive) | 0.936 (inactive)
14 | C[C@@H]1C[C@H]2[C@@H]3C[C@H](F)C4=CC(=O)C=C[C@]4(C)[C@@]3(F)[C@@H](O)C[C@]2(C)[C@@]1(O)C(=O)COC(=O)C(C)(C)C [Flumethasone pivalate] (20 µM) | 0.889 | 0.954 | 1 | 0.811 | 1.04 (inactive) | 1 (inactive) | 1.04 (inactive) | 1 (inactive) | 0.998 (inactive) | 1.02 (inactive) | 0.984 (inactive) | 1.05 (inactive)
15 | C[C@H](O)[C@H](O)[C@H]1CNc2[nH]c(N)nc(=O)c2N1 [Sapropterin dihydrochloride] (20 µM) | 1.12 | 0.893 | 0.928 | 0.813 | 0.931 (inactive) | 0.972 (inactive) | 0.945 (inactive) | 1.01 (inactive) | 1.01 (inactive) | 1.03 (inactive) | 1.01 (inactive) | 0.911 (inactive)
16 | CCCC(CCC)C(=O)O [Valproic acid] (20 µM) | 1.23 | 1.01 | 0.99 | 0.931 | 0.977 (inactive) | 1.07 (inactive) | 1.11 (inactive) | 0.943 (inactive) | 0.971 (inactive) | 0.999 (inactive) | 0.999 (inactive) | 1.1 (inactive)
17 | C[C@@H]1O[C@@H](O[C@H]2[C@H](Oc3cc(O)c(C(=O)CCc4ccc(O)cc4)c(O)c3)O[C@H](CO)[C@@H](O)[C@@H]2O)[C@H](O)[C@H](O)[C@H]1O [Naringin Dihydrochalcone] (50 µM) | 1.1 | 0.965 | 1.05 | 1.2 | 0.958 (inactive) | 0.968 (inactive) | 1 (inactive) | 0.983 (inactive) | 0.996 (inactive) | 1.13 (inactive) | 1.01 (inactive) | 0.966 (inactive)
18 | CC(=O)Nc1ccc(OCC(O)CNC(C)C)cc1 (stereo not given) [Practolol] (20 µM) | 0.924 | 1.01 | 1 | 1.17 | 1.03 (inactive) | 1.05 (inactive) | 1.04 (inactive) | 1.04 (inactive) | 0.993 (inactive) | 0.999 (inactive) | 1.01 (inactive) | 1.02 (inactive)
19 | CN(C)CCN1C(=O)c2ccccc2N(C)c2ccccc21 [Dibenzepine hydrochloride] (20 µM) | 1.02 | 0.993 | 0.972 | 0.677 | 1.06 (inactive) | 0.993 (inactive) | 1.03 (inactive) | 1.01 (inactive) | 1.01 (inactive) | 1.02 (inactive) | 0.985 (inactive) | 1.06 (inactive)
20 | CCOC(=O)[N-]c1c[n+](N2CCOCC2)no1 [Molsidomine] (20 µM) | 0.839 | 1.04 | 0.98 | 0.196 | 1.03 (inactive) | 1.19 (inactive) | 0.153 (active) | 0.994 (inactive) | 1.02 (inactive) | 0.951 (inactive) | 1 (inactive) | 0.14 (active)
21 | O=C(NC(Cc1cc(=O)[nH]c2ccccc12)C(=O)O)c1ccc(Cl)cc1 (stereo not given) [Rebamipide] (20 µM) | 0.925 | 1.01 | 0.964 | 0.957 | 0.934 (inactive) | 1.06 (inactive) | 1.28 (active) | 1.07 (inactive) | 0.965 (inactive) | 0.957 (inactive) | 1 (inactive) | 1.52 (active)
22 | CC(C)NC[C@H](O)COc1ccc(CC(N)=O)cc1 [(S,-) Atenolol] (20 µM) | 0 | 0.913 | 1.01 | 0.825 | 1.04 (inactive) | 0.0316 (active) | 0.944 (inactive) | 0.847 (inactive) | 1.03 (inactive) | 0.954 (inactive) | 1.02 (inactive) | 0.909 (inactive)
23 | OCCN1CCN(CCCN2c3ccccc3C=Cc3ccccc32)CC1 [Opipramol dihydrochloride] (20 µM) | 1.12 | 0.948 | 0.983 | 0.902 | 1.03 (inactive) | 1.07 (inactive) | 1.02 (inactive) | 0.888 (inactive) | 0.994 (inactive) | 1.04 (inactive) | 0.98 (inactive) | 1.02 (inactive)
24 | C[N+](C)(CCOc1ccccc1)Cc1ccccc1.O=C([O-])c1cc2ccccc2cc1O [Bephenium hydroxynaphthoate] (20 µM) | 0.816 | 0.99 | 0.976 | 0.995 | 1.04 (inactive) | 1.16 (inactive) | 1.04 (inactive) | 0.854 (inactive) | 0.99 (inactive) | 1.51 (active) | 0.992 (inactive) | 1.06 (inactive)
25 | CCc1c(C)[nH]c2c1C(=O)C(CN1CCOCC1)CC2 (stereo not given) [Molindone hydrochloride] (20 µM) | 0.781 | 1.07 | 1 | 1.1 | 1.02 (inactive) | 1.02 (inactive) | 1.07 (inactive) | 1.03 (inactive) | 0.987 (inactive) | 0.906 (inactive) | 1.01 (inactive) | 1.08 (inactive)
